In assay [1] the target is Ratio of Nucleoli Translocation and Cytoplasm, AR (gene 367) (UniProt P10275). Put plainly: UPITT_HCI_U2OS_AR_TIF2_Nucleoli_Cytoplasm_Ratio_Antagonist: University of Pittsburgh U2OS Androgen Receptor-Transcriptional Intermediary Factor 2 (AR-TIF2) Antagonism High Content Imaging Assay for Ratio of Nucleoli Translocation and Cytoplasm (AID 2283999; active means hit-call score of the fitted dose curve at least 0.9, where 1 is the maximum;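 further: antagonists lower the DHT-driven ratio of nucleolar to cytoplasmic red signal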). Summed up: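 This antagonist-mode endpoint tracks AR-RFP localisation, the nucleolus-to-cytoplasm intensity ratio, in TIF2-GFP-coexpressing U2OS cells. DMSO stays at or below 0.5%; testing spans 20 uM single-dose and 0.195–50 uM series, with DHT setting the activity baseline.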

For assay [2] the target is unchanged. Put plainly: UPITT_HCI_U2OS_AR_TIF2_Nucleoli_Cytoplasm_Ratio_Agonist: University of Pittsburgh U2OS Androgen Receptor-Transcriptional Intermediary Factor 2 (AR-TIF2) Agonism High Content Imaging Assay for Ratio of Nucleoli Translocation and Cytoplasm (AID 2284000; active means hit-call score of the fitted dose curve at least 0.9, where 1 is the maximum;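 further: hits raise the red nucleolar to cytoplasm ratio above vehicle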). Summed up: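 Compounds tested at 20 uM final in primary screen (0.2% DMSO) and 0.195-50 uM final in dose-response (0.5% DMSO). Imaging of human U2OS cells bearing RFP-AR and GFP-TIF2; endpoint is nucleoli/cytoplasm red signal ratio, positive direction relative to DMSO.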

The nature of assay [3]: CCTE_Harrill_HTTr_Viability_MCF7: CCTE's 6-hour Cell Viability Assessment for the High-Throughput Transcriptomics (HTTr) Platform, in MCF-7 cells cultured in DMEM + 10% fetal bovine serum, Harrill Lab (AID 2284010). Summed up: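 Eight-point concentration series, six-hour exposure. Propidium iodide exclusion imaged to assess membrane integrity as a cytotoxicity readout; bidirectional fitting was done with DMSO as negative control and activity baseline.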

A short description of assay [4]: CCTE_Harrill_HTTr_Apoptosis_MCF7: CCTE's 6-hour Apoptosis Assessment for the High-Throughput Transcriptomics (HTTr) Platform, in MCF-7 cells cultured in DMEM + 10% fetal bovine serum, Harrill Lab (AID 2284011). Summed up: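 Read-out: CellEvent Caspase 3/7 Green signal by high content imaging, gain-of-signal indicating apoptosis. MCF-7 cells, DMEM + 10% FBS, eight-point dilution series, 6 h exposure. Curves fitted bidirectionally relative to DMSO negative control.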

Assay [5] in a line: CCTE_Harrill_HTTr_CellCount_MCF7: CCTE's Cell Proliferation Assessment for the High-Throughput Transcriptomics (HTTr) Platform, Harrill Lab (AID 2284012; active means hit-call score of the fitted dose curve at least 0.9, where 1 is the maximum;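 further: intended direction is loss of nuclei count meaning fewer cells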). Summed up: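 For this full-screen endpoint, MCF-7 cultures received eight compound dilutions for six hours. Well nuclei counts from Hoechst imaging were analyzed relative to DMSO.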
Assay [6] in a line: CCTE_Simmons_MITO_basal_resp_rate: CCTE's HepG2 Seahorse XF Respirometric Screening Assay at Basal Respiratory State, Simmons Lab (AID 2284001). Conditions: actives raise or lower the signal. Summed up: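 Basal-phase OCR in HepG2 cells, read at 6-min intervals across a 72-min run, with test compound injected at 125 nM–100 uM final (7 points). Fitted both directions against DMSO; three biological replicates per concentration.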

The nature of assay [7]: CCTE_Simmons_MITO_inhib_resp_rate: CCTE's HepG2 Seahorse XF Respirometric Screening Assay at Inhibited Respiratory State [full ETC block], Simmons Lab (AID 2284006). Conditions: actives raise or lower the signal. Summed up: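 Test chemicals at seven final concentrations (125 nM–100 uM) in three biological replicates, with DMSO as vehicle. HepG2 oxygen consumption was then tracked on a Seahorse XF96 for 72 min through FCCP and rotenone/antimycin A phases, with the inhibited-phase rate as the endpoint.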

Assay [8] is described as follows: CCTE_Simmons_MITO_viability: CellTiter-Glo Viability Assessment for CCTE's HepG2 Seahorse XF Respirometric Screening Assay [post-hoc], Simmons Lab (AID 2284007; active means hit-call score of the fitted dose curve at least 0.9, where 1 is the maximum;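 on AC50: cells exposed to chemical for 90 min before the ATP read; actives lower ATP signal relative to DMSO baseline meaning reduced viability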). Summed up: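 Post-hoc viability check on the HepG2 respirometry plates: luciferase-based ATP signal measured once, after 90 min compound exposure spanning 125 nM–100 uM final. Activity was referenced to DMSO as baseline.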
A general note: ATP-based viability assays read luminescence as a measure of living cells.

The nature of assay [9]: CCTE_Shafer_MEA_acute_spike_number: CCTE's Neural Acute Assay for Total Number of Spikes, Shafer Lab (AID 2284008).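 On AC50: curve fitted for decrease in spike count so AC50 reflects inhibitors.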 Summed up:
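Rat cortical cultures, DIV 13/15, 37 C. 40 min baseline rec, cpd 0.03-40 uM, 40 min post-dose rec. Band-pass 300-5000 Hz, spike threshold 8x rms; % change in spike count per well, DMSO neg ctrl, loss-of-signal fit.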

The nature of assay [10]: CCTE_Shafer_MEA_acute_firing_rate_mean: CCTE's Neural Acute Assay for Mean Firing Rate, Shafer Lab (AID 2284009).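 Further: analyzed for loss of signal so actives lower firing rate relative to DMSO.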 Summed up: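 Primary rat cortical neurons on 16-electrode MEA wells were exposed on DIV 13 or 15 to compound (0.03-40 uM). Spike counts per recording time, averaged over electrodes, were compared between 40-min baseline and 40-min post-exposure recordings as percent change.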

These results are taken from PubChem BioAssay (EPA / NIEHS).

Each structure is given as a SMILES string. Values joined by “and” are separate entries in the source; they are usually repeats but may differ in a detail not shown here. Equal values may be shown once. Records with an inconclusive call do not appear. Some compounds were tested as several samples or in several runs, with calls that do not always agree. Active and inactive are the calls of the source. How the source made its calls, unless noted: active means hit-call score of the fitted dose curve at least 0.9, where 1 is the maximum; inactive means score below 0.9.

Ratio of Nucleoli Translocation and Cytoplasm, AR (gene 367), sequence (P10275 whole entry, looked up): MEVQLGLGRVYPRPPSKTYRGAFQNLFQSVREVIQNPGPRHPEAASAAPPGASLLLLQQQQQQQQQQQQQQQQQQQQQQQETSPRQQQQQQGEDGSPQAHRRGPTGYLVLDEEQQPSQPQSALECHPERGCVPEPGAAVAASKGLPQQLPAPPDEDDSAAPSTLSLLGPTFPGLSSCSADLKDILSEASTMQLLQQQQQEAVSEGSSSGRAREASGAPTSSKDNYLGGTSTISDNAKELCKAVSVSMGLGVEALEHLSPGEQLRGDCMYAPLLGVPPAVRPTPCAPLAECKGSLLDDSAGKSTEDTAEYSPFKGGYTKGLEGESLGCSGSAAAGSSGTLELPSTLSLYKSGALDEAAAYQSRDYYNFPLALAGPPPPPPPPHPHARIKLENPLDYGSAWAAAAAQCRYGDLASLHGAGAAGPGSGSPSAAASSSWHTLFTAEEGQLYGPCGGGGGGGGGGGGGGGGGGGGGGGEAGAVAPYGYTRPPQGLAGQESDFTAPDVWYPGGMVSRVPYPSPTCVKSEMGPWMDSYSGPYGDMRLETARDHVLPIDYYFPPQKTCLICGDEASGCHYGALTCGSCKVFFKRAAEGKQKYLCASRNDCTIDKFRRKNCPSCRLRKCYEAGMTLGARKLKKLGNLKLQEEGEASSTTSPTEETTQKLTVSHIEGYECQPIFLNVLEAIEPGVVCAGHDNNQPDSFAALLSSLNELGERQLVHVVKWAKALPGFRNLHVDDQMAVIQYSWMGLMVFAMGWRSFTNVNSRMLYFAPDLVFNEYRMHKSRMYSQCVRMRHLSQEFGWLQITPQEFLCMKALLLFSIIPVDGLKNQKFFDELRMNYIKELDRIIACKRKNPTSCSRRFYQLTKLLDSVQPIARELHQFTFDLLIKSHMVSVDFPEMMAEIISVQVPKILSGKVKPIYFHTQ

In the case of `CN(CCCC(=O)c1cccnc1)N=O`, the outcome in assay [1], in assay [2], in assay [3] and in [4] was inactive.

For the compound `Clc1ccc(COC(Cn2ccnc2)c2ccc(Cl)cc2Cl)cc1` (configuration not stated), the outcome in [1], in assay [3], in [4] and in assay [5] was inactive. In [2], the AC50 was 74.4 µM (active).

With `CC(C)(C)CC(C)(C)c1ccc(O)cc1`, the outcome in [1], in assay [7], in [8], in assay [3], in [4] and in assay [5] was inactive. The AC50 was 27.6 µM (active) in assay [6], 6.06 µM (active) in assay [9] and 6.07 µM (active) in assay [10].

Consider `CC(C)(c1ccccc1)c1ccc(O)c(C(C)(C)c2ccccc2)c1`, for which the call in [6], in [7], in assay [3] and in assay [4] was inactive. Moreover, the AC50 in [9] was 8.24 µM (active); in assay [10], 8.32 µM (active).

As for `CC(C)CCCCCCOC(=O)c1ccccc1C(=O)OCCCCCCC(C)C`, the result in [2], in [3], in [4] and in [5] was inactive.

For `CC(=O)[O][Hg][c]1ccccc1`, the AC50 in assay [1] was 0.424 µM (active); in assay [6], 13.1 µM (active); in [8], 81.7 µM (active); in assay [3], 53.5 µM (active); in assay [5] it was 50 µM (active). The outcome in assay [2], in assay [7], in assay [9], in assay [10] and in assay [4] was inactive.

In the case of `c1cc[c]([Hg][c]2ccccc2)cc1`, the AC50 in assay [1] is 85.1 µM (active). Moreover, the outcome in assay [2] was inactive.

`COP(=O)(OC)O/C(=C\Cl)c1cc(Cl)c(Cl)cc1Cl`: the result in assay [1], in assay [3] and in [4] was inactive. The AC50 in assay [2] was 50 µM (active).

On to `CC(C)(c1ccc(OCC2CO2)cc1)c1ccc(OCC2CO2)cc1` (configuration not stated), for which, in assay [1], the AC50 is 38.1 µM (active). Moreover, the outcome in assay [2], in assay [3] and in [4] was inactive.

As for `O=C(O)C(F)(F)C(F)(F)C(F)(F)C(F)(F)C(F)(F)C(F)(F)C(F)(F)C(F)(F)C(F)(F)C(F)(F)F`, the outcome in [6], in assay [7], in [9], in assay [10], in assay [3] and in assay [4] was inactive. Moreover, the compound was called inactive in assay [5].

With `C=CCc1ccc(OC)cc1`, the outcome in [1] and in assay [2] was inactive.

Take `COP(=O)(OC)OC`: the outcome in assay [1], in [3], in assay [4] and in assay [5] was inactive.

Regarding `O=[N+]([O-])c1ccc(O)c([N+](=O)[O-])c1`, the result in assay [1], in assay [2], in [7], in assay [8], in assay [3] and in assay [4] was inactive. Also, in [5], the outcome was inactive. Moreover, the AC50 in assay [6] is 13 µM (active) and 10.3 µM (active); in assay [8] it was 18.1 µM (active).

Turning to `C[C@]12CCC(=O)C[C@@H]1CC[C@@H]1[C@@H]2CC[C@]2(C)[C@@H](O)CC[C@@H]12`, the compound was called inactive in assay [6], in assay [7], in [8], in assay [3] and in assay [4]. The AC50 in assay [9] and in assay [10] was 20 µM (active) throughout.

In the case of `C[C@H]1O[C@@H](O[C@H]2[C@@H](O)C[C@H](O[C@H]3[C@@H](O)C[C@H](O[C@H]4CC[C@@]5(C)[C@H](CC[C@@H]6[C@@H]5CC[C@]5(C)[C@@H](C7=CC(=O)OC7)CC[C@]65O)C4)O[C@@H]3C)O[C@@H]2C)C[C@H](O)[C@@H]1O`, the result in assay [1], in [2], in assay [3], in [4] and in assay [5] was inactive.

Take `Cl/C=C\C[N+]12CN3CN(CN(C3)C1)C2`: in assay [1], the AC50 was 50 µM (active). In addition, in [2], the result was inactive.

Turning to `CC(C)c1cccc(C(C)C)c1O`, the result in assay [1], in assay [2], in assay [3], in assay [4] and in assay [5] was inactive.

Consider `COP(=S)(OC)Oc1cc(Cl)c(Cl)cc1Cl`, for which the outcome in assay [1], in assay [2], in assay [3], in assay [4] and in assay [5] was inactive.

Regarding `CCCCCCCCc1ccc(O)cc1`, the outcome in [1], in assay [7], in assay [8], in [3], in assay [4] and in assay [5] was inactive. In addition, the concentration at half-maximal activity (AC50) was 50 µM (active) in assay [6], 3 µM (active) in [9] and 3.15 µM (active) in assay [10].

`O=c1[nH]c(=O)[nH]c(=O)[nH]1`: the outcome in assay [1], in [3], in assay [4] and in [5] was inactive.

As for `CCOP(=S)(OCC)Oc1nc(Cl)c(Cl)cc1Cl`, the outcome in [1], in assay [2], in assay [6], in assay [7], in assay [3] and in assay [4] was inactive. In addition, in assay [5], the result was inactive. Moreover, in assay [8], the half-maximal activity concentration (AC50) is 23.4 µM (active).

For the compound `CCSC(C)CC1CC(=O)C(C(CC)=NOC/C=C/Cl)=C(O)C1` (configuration not stated), the result in assay [1], in assay [2], in assay [3] and in assay [4] was inactive.

In the case of `C=C(C)C(=O)[O][Sn]([CH2]CCC)([CH2]CCC)[CH2]CCC`, the AC50 was 6.57 µM (active) in assay [6]; 10.9 µM (active) in assay [8]; 0.0312 µM (active) in [9]; 0.0311 µM (active) in [10]; 22.3 µM (active) in [3]; 11 µM (active) in assay [4]. Also, in assay [5], the AC50 is 11 µM (active). Also, in [7], the result was inactive.

On to `Cc1ccc2ccccc2c1C`, for which the outcome in [1], in [2], in assay [3] and in assay [4] was inactive.

On to `C[C@H]1CCCC(=O)CCC/C=C/c2cc(O)cc(O)c2C(=O)O1`, for which the concentration at half-maximal activity (AC50) in assay [2] was 84.8 µM (active). For the same compound, the outcome in assay [3], in [4] and in [5] was inactive.

Consider `CCC(=O)C(CC(C)N(C)C)(c1ccccc1)c1ccccc1` (configuration not stated), for which the outcome in assay [1], in assay [2], in assay [3], in assay [4] and in [5] was inactive. Moreover, the values for the AC50 in [9] and in assay [10] were 0.0569 µM (active) and 0.052 µM (active), respectively.

Take `COP(=S)(OC)Oc1ccc(Sc2ccc(OP(=S)(OC)OC)cc2)cc1`: the outcome in assay [1], in [2], in assay [3] and in [4] was inactive.

Turning to `C=CC(=O)OCCCCCC(C)C`, in assay [1], the outcome was inactive.

In the case of `O=C(Nc1ccc2[nH]ccc2c1)c1cc2cc(F)ccc2n1Cc1cccc(F)c1`, the result in [6], in [7], in assay [3] and in [4] was inactive. Also, the AC50 in assay [9] and in [10] was 1.43 µM (active) each time.

For `CC(C)(C)c1cc(O)ccc1O`, the outcome in [9] and in assay [10] was inactive.

For `Cc1ccccc1C(=O)Nc1cccc(OC(C)C)c1`, the outcome in assay [1], in [2], in assay [3], in [4] and in assay [5] was inactive.

On to `COc1cc(-c2ccc(N)c(OC)c2)ccc1N`, for which the result in assay [6], in assay [7], in [3], in [4] and in assay [5] was inactive.

As for `CC12CC1(C)C(=O)N(c1cc(Cl)cc(Cl)c1)C2=O` (configuration not stated), the result in [1], in [2], in assay [3], in assay [4] and in assay [5] was inactive.

Take `CCC1(c2ccc(N)cc2)CCC(=O)NC1=O` (configuration not stated): the result in assay [1], in [3], in [4] and in assay [5] was inactive.

As to `O=C1C2(Cl)C3(Cl)C4(Cl)C(Cl)(Cl)C5(Cl)C3(Cl)C1(Cl)C5(Cl)C24Cl` (configuration not stated), the half-maximal activity concentration (AC50) was 13.7 µM (active) in [1]; 13.1 µM (active) in assay [2]; 54 µM (active) in assay [6]; 71.6 µM (active) in assay [8]; 1.84 µM (active) in [9]; 1.84 µM (active) in [10]. Also, the result in assay [7], in [3], in assay [4] and in assay [5] was inactive.

On to `CCC(C)(C)c1ccc(O)c(C(C)(C)CC)c1`, for which the AC50 is 38 µM (active) in [6], 4.73 µM (active) in assay [9], 4.69 µM (active) in assay [10] and 42.1 µM (active) in assay [3]. Also, the result in assay [7], in assay [8], in assay [4] and in assay [5] was inactive.

Broadly, the AC50 is the concentration giving half of the maximal activity seen.
